Results as given in PubChem BioAssay (NCATS).
Results filed as inconclusive are left out. Activity calls are given as the source filed them. Calls come from the whole dose curve; as a rule, active = well fitted curve in the direction sought with a large enough effect; inconclusive = small, poorly fitted or top-dose-only effect, or another doubt; inactive = no such curve, though single readings can be large; an effect the other way counts as inactive or inconclusive. Square brackets hold non-standard residues; d marks the D form. Peptide text beside a SMILES is read from it. * marks the point of attachment. ξ: configuration not given here. Hexanoyl = CCCCCC(=O)*; ξL = CC(C)CC(N)C(=O)O

Key:
[1] = A2780 Cisplatin Sensitive Ovarian Cancer Cell Toxicity qHTS against the NCATS CANVASS Library (AID 1347353); note: nearly all actives have a fitted effect of over 60% in size; note: potency is the fitted concentration of half-maximal effect
How it was run: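 Luminescent ATP content (ATPLite, 10 min at room temperature) served as the read-out after cells had been exposed to compounds for 72 hours at 37 °C. Dosing followed an 11-point concentration series.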

[2] = qHTS for Antimalaria activity screened against the NCATS CANVASS Library (AID 1347380); note: nearly all actives have a fitted effect of over 40% in size; note: potency is the fitted concentration of half-maximal effect
How it was run: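 Dd2 strain, infected erythrocytes 2.5% Hct final / 0.3% parasitemia. 11-pt qHTS titration, 72 h, 37C, 5% O2, 5% CO2. Lysis buffer + SYBR Green, 18 h, fluorescence 485/535 nm.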

[3] = qHTS for Activators of p53 Stress Response Pathway screened against the NCATS CANVASS Library (AID 1347388)
How it was run: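 p53RE-bla HCT-116 cells (4000/well) were plated 5 h at 37C, exposed to compounds for 16 h at 37C over an 11-point concentration series, then loaded with CCF4 for 2 h at room temperature; 460/530 nm emission ratio read.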

[4] = Vero-766 cells viability qHTS against the NCATS CANVASS Library: Counterscreen for Zika virus inhibition assay (AID 1347394); note: nearly all actives have a fitted effect of over 60% in size; note: potency is the fitted concentration of half-maximal effect
How it was run: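 Uninfected Vero 766 (African green monkey) cells, 1000/well, attached overnight, then exposed 72 h at 37C to compounds (11-point qHTS). Viability read by CellTiter-Glo luminescence; media-only wells served as 100% inhibition.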

[5] = OV-SAHO Cancer Cell Toxicity qHTS against the NCATS CANVASS Library (AID 1347348); note: nearly all actives have a fitted effect of over 55% in size; note: potency is the fitted concentration of half-maximal effect
How it was run: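 Following a 4 h pre-incubation of 1000 seeded cells, compounds were pinned in an 11-pnt dilution series and left for 72 h; viability then came from CellTiter-Glo.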

[6] = qHTS assay for small molecule disruptors of mitochondrial membrane potential screened against the NCATS CANVASS Library (AID 1347389); note: nearly all actives have a fitted effect of over 60% in size; note: potency is the fitted concentration of half-maximal effect
How it was run: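 HepG2, 2,000 cells/well, attached overnight; compound 1 hr, 37C, 5% CO2; Mito-MPS dye 30 min, 37C; fluorescence 535 nm (monomer) and 590 nm (aggregate); decreased 590/535 ratio = depolarization.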

[7] = qHTS for activators of Nrf2/ARE signaling pathway screened against the NCATS CANVASS Library (AID 1347391); note: nearly all actives have a fitted effect of over 60% in size; note: potency is the fitted concentration of half-maximal effect
How it was run: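 Plate ARE-bla HepG2 cells at 2000/well and let them settle 5 h. Pin-transfer compounds in DMSO, incubate 16 h at 37C. Load CCF4 for 2 h at room temperature and read blue/green fluorescence.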

[8] = Viability qHTS for inhibitors of the SERCaMP assay screened against the NCATS CANVASS Library (AID 1347400); note: nearly all actives have a fitted effect of over 70% in size; note: potency is the fitted concentration of half-maximal effect
How it was run: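 SH-SY5Y SERCaMP MJH297 cells, 1000/well; 4 h settle, 37C/5% CO2; pin-transferred cpds; 48 h; CellTiter-Glo lum. Pos ctrl bortezomib 0.0001 - 4.6 uM.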

[9] = target: Cytochrome P450 3A4 (Homo sapiens) (UniProt P08684); assay: qHTS Assay for Activators of Cytochrome P450 3A4 (AID 885); note: nearly all actives have a fitted effect of over 65% in size
How it was run: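 Human CYP3A4 (20 nM) with Luciferin-PPXE at 25 uM (its KM) in 200 mM KPO4; 10 min compound preincubation, then NADPH regeneration and 60 min reaction at RT. Luciferin read by luminescence; normalized to 57 uM ketoconazole full inhibition.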

[10] = Confirmation and Secondary Assay for Modulators of Hemoglobin Beta Chain Splicing at IVS2 654 locus (AID 910);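 note: per-well total GFP intensity by laser scanning cytometry after 2-day treatment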
How it was run: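 HeLa cells stably carrying EGFP interrupted by mutant beta-globin IVS2-654 intron (CMV-driven) were treated with compound for 2 days at 37C; corrected splicing was scored as total peak GFP intensity per well (488 nm excitation, 500-520 nm emission).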

[11] = Confirmation and Secondary Assay for Modulators of Hemoglobin Beta Chain Splicing at IVS2 705 locus (AID 930);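 note: HeLa cells stably expressing the EGFP-705 splicing reporter; GFP fluorescence per well restored by corrected splicing of the IVS2-705 intron in EGFP; series mostly up to about 46 µM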
How it was run: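 Assay measures total GFP intensity per well in HeLa EGFP-705 cells after 2 days with compound; mis-splicing normally truncates EGFP, so fluorescence indicates corrected splicing.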

Measured: Potency

Sequence of Cytochrome P450 3A4 (Homo sapiens) (P08684 whole entry, looked up): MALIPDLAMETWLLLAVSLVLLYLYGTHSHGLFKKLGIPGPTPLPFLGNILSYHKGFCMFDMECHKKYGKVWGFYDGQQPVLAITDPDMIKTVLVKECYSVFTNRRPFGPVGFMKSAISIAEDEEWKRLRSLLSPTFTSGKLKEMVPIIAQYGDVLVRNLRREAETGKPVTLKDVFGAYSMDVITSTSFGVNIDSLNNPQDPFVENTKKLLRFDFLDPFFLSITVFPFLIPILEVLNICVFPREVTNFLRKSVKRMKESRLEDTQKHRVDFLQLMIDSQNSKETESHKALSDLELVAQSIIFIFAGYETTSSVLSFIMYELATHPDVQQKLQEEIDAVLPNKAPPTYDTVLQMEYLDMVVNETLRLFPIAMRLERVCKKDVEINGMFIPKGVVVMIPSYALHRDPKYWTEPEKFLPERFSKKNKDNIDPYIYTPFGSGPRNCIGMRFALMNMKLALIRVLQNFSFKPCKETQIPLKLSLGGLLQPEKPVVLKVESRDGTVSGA

C=C(C)C(=O)O[C@H]1C[C@@]2(C)OC(=CC2=O)/C(C)=C\[C@H]2OC(=O)C(=C)[C@H]12
inactive: [3]
active: [1] 0.662 µM | [2] 0.265 µM | [4] 13.2 µM

C[C@@]12CCC[C@@](C)(C(=O)OP(=O)(O)OC[C@H]3O[C@@H](n4cnc5c(N)ncnc54)[C@H](O)[C@@H]3O)[C@H]1C[C@@H](O)[C@@]13C[C@@H](CC[C@@H]21)[C@](C)(O)C3
inactive: [5] | [1] | [2] | [3] | [6] | [7] | [4] | [8]

O=C1CC(c2ccc(O)cc2)Oc2cc(O)ccc21 (stereo not drawn)
inactive: [5] | [2]

COC(=O)c1cccc2oc(-c3cccc4oc(-c5c(C)cccc5O)nc34)nc12
active: [7] 1.86 µM

CN1CC[C@]23c4ccccc4N[C@H]1[C@]21CCN(C)[C@H]3Nc2ccccc21
inactive: [2] | [4]

CC(C)=CCC[C@]1(C)[C@H]2CC(=O)[C@@]3(CO3)[C@@H]1C2
inactive: [6] | [4] | [8]

C=C1CCC2C(C)(C(=O)O)CCC(CC/C(C)=C/C(=O)NC(CCC(N)=O)C(=O)O)[C@@]2(C)C1 (stereo partly drawn)
inactive: [5] | [3] | [6] | [8]

CN1C(=O)C(=O)N2C(=C[C@]3(c4c[nH]c5ccccc45)c4ccccc4N[C@H]23)C1=O
inactive: [1] | [3] | [7] | [4] | [8]

CC(CCC[C@]1(C)C(=O)C=C[C@@]23C[C@]4(C)O[C@@H](C[C@@H]4[C@H]2O)C31)C(=O)O (stereo partly drawn)
inactive: [3] | [6] | [7] | [4] | [8]

O=C1OC(CCO)c2cccc(O)c21 (stereo not drawn)
inactive: [1] | [2] | [3] | [6] | [4]

C[C@@]12CCC[C@@](C)(C(=O)O)[C@H]1CC[C@@]13C[C@@H](CC[C@H]12)[C@](C)(O)C3
inactive: [1] | [2] | [3] | [6] | [4] | [8]

O=C1c2c(O)cc(O)cc2OC(c2ccc(O)cc2)C1O (stereo not drawn)
active: [2] 0.0053 µM | [6] 11.7 µM
inactive: [1] | [3] | [7] | [4]

C=C[C@]1(C)CC[C@@H]([C@H](C)C(=O)CC=C(C)C)O1
inactive: [5] | [2] | [3] | [6] | [7] | [4] | [8]

COC(=O)[C@@]12Oc3cccc(O)c3C(O)=C1C(=O)C[C@H](C)[C@H]2O
inactive: [5] | [2] | [3] | [6]

CC(C)=CCCC(C)(O)[C@H]1CC=C(C)C(O)C1 (stereo partly drawn)
inactive: [1] | [3] | [6] | [4] | [8]

CCCCCC(=O)N[C@@H](CC(C)C)C(=O)N[C@H](C=O)CCC(=O)O (Hexanoyl-Leu-Glu-aldehyde)
inactive: [5] | [6] | [7]

O=c1cc(-c2ccc(O)cc2)oc2cc(O)c([C@@H]3OC(CO)[C@H](O)[C@@H](O)[C@H]3O)c(O)c12 (stereo partly drawn)
inactive: [1] | [2] | [6] | [7] | [4] | [8]

C/C=C(/CO)C(=O)O[C@@H]1[C@H](O)[C@@H](C(=O)OC)O[C@@H]2C[C@H]3OC(n4cnc5c(N)ncnc54)[C@H](OC)[C@H]3O[C@@]12O (stereo partly drawn)
inactive: [2] | [3] | [6] | [8]

CC1(C)CC[C@]2(CO)CC[C@]3(C)C(=CCC4[C@@]5(C)CC[C@H](O)C(C)(C)C5CC[C@]43C)C2C1 (stereo partly drawn)
inactive: [5] | [3] | [7] | [4]

[C-]#[N+][C@@]12C(=O)[C@@H]3[C@@H](O[C@@]4(C(=O)N(C)c5cccc1c54)C3(C)C)C(=O)[C@@]2(C)C=C
inactive: [1] | [7] | [4] | [8]

C=C(Cl)[C@](Cl)(CBr)CC[C@@H](Br)C(C)(C)Cl
inactive: [5] | [3] | [6]

CCC(C)=C1OC(=O)[C@H](C)[C@H](O)[C@H](Cc2cccnc2)NC(=O)C(NC(=O)c2ncccc2O)C(C)OC1=O (stereo partly drawn)
inactive: [5] | [1] | [2] | [3] | [6] | [7] | [8]

CN1CC[C@@]2([C@@]34CCN(C)[C@@H]3Nc3ccccc34)c3ccccc3N[C@@H]12
active: [2] 0.211 µM
inactive: [5] | [1] | [6] | [8]

C/C=C1/C2=CCCN3C(=O)O[C@H]([C@H]1O)[C@H]23
inactive: [5] | [1] | [3] | [6] | [8]

COc1ccc([C@@H]2c3cc4c(cc3C(=O)C(C)C2C)OCO4)cc1OC (stereo partly drawn)
inactive: [1] | [3] | [4]

CC[C@@H]1C[C@@]2(CC)OC(=O)[C@@]3(CC)[C@H](CC)[C@@H]1[C@@H]23
inactive: [3] | [7] | [4]
active: [8] 6.04 µM

O=C1CC(c2ccc(O)cc2)Oc2ccccc21 (stereo not drawn)
inactive: [9] | [10] | [11] | [2] | [4]
active: [5] 13.3 µM | [6] 14.8 µM

C/C(=C\[C@@H](C)CC/C=C/CC/C=C/C(=O)O)[C@@H](O)[C@H](C)C(=O)CCCC1CC(=O)NC(=O)C1
inactive: [1] | [2] | [6] | [4] | [8]

C=C[C@@]1(C)CC[C@@H]([C@H](C)C(C)=O)O1
inactive: [5] | [3] | [6] | [7] | [8]

COC(=O)[C@]1([C@H]2CCC(=O)O2)CC(=O)c2c(O)cc(C)cc2O1
inactive: [3] | [6] | [4] | [8]

CC(=O)N[C@H](C)c1nc(/C=C/C=C/C(=O)CC2CC(=O)CC[C@]2(C)O)cs1 (stereo partly drawn)
inactive: [2] | [3] | [7] | [4] | [8]

CC[C@@H](C)[C@H]1NC(=O)C(CC(C)C)NC(=O)[C@@H](CC(C)C)NC(=O)[C@H](Cc2c[nH]c3ccccc23)NC(=O)CNC(=O)[C@@H](CC(N)=O)NC1=O (stereo partly drawn) (cyclo(GW[dL][ξL][dI][dN]))
inactive: [3] | [7] | [4]

C/C1=C/[C@@H](C)[C@H](O)C/C=C/CC/C=C/C(=O)O[C@@H]1[C@H](C)C(=O)CCCC1CC(=O)NC(=O)C1
active: [1] 10.5 µM
inactive: [2] | [3] | [6]
